Assay results as given in PubChem BioAssay (Tox21).
Records with an inconclusive call do not appear. The source made the active and inactive calls. Unless noted, calls come from the whole dose curve; as a rule, active = well fitted curve in the direction sought with a large enough effect in the repeat runs; inconclusive = weak or mixed curves; inactive = no such curve, though single readings can be large; an effect the other way counts as inactive or inconclusive.

Experiments:
[1] = target: Androgen receptor (Homo sapiens) (UniProt P10275); assay: qHTS assay to identify small molecule agonists of the androgen receptor (AR) signaling pathway in the presence of an antagonist (AID 1259381; calls by dose curve; note: nearly all actives have a fitted effect of over 15% in size)
In short: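 Agonist-mode confirmation screen: human MDA-kb2 cells stably expressing luciferase under an MMTV promoter bearing AR and GR response elements, co-treated with 3.0uM nilutamide (final). Luminescence measured after 16hr compound incubation.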

[2] = qHTS assay to identify small molecule antagonists of the estrogen receptor beta (ER-beta) signaling pathway - cell viability counter screen (AID 1259382);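 note: HEK293T cells carrying ER-beta-UAS-bla reporter stimulated with estradiol; series mostly up to about 92 µM; nearly all actives have a fitted effect of over 55% in size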
In short: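 Cytotoxicity counter screen multiplexed with the beta-lactamase antagonist assay: GripTite HEK293T ER-beta-bla cells were treated 16 hr with test chemicals in the presence of 1nM 17-beta-estradiol, and viability was measured by CellTiter-Glo.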

[3] = target: Estrogen receptor (Homo sapiens) (UniProt P03372); assay: qHTS assay to identify small molecule agonists of the estrogen receptor alpha (ER-alpha) signaling pathway in the presence of an antagonist (AID 1259383; calls by dose curve; note: top concentration of the series differs between compounds; nearly all actives have a fitted effect of over 15% in size)
In short: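 Agonist-mode confirmation in the presence of the ER antagonist ICI-182,780 at 10.0nM final. Breast-derived VM7Luc4E2 reporter cells were exposed to compounds for 22hr, and ERE-driven luciferase was quantified by luminescence.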

[4] = qHTS assay to identify small molecule agonists or antagonists of the thyroid stimulating hormone receptor (TSHR) signaling pathway - wild type cell line counter screen (AID 1259384; calls by dose curve)
In short: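 Wild-type HEK293 cells were plated 18 h at 37 C/5% CO2, pin-dosed with compound plus Ro20-1724 medium, held 30 min at room temperature, then given cAMP-d2 and anti-cAMP-cryptate; fluorescence was read after 1 h. Fifteen concentrations, triplicate.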

[5] = target: Thyrotropin receptor (Homo sapiens) (UniProt P16473); assay: qHTS assay to identify small molecule antagonists of the thyroid stimulating hormone receptor (TSHR) signaling pathway (AID 1259385; calls by dose curve; note: nearly all actives have a fitted effect of over 20% in size)
In short: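 TSHR-HEK293 cells were plated and held 18 h at 37C/5% CO2, then given compound plus Ro20-1724 and stimulated with TSH at 1.5 ng/mL final. After 30 min at room temperature, cAMP was detected with cAMP-d2/anti-cAMP-cryptate (1 h) by fluorescence.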

[6] = qHTS assay to identify small molecule agonists of the estrogen receptor alpha (ER-alpha) signaling pathway in the presence of an antagonist - cell viability counter screen (AID 1259386);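 note: series mostly up to about 92 µM; cells exposed to compounds for 22 h at 37 °C before the viability read; nearly all actives have a fitted effect of over 30% in size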
In short: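 Cytotoxicity was measured in parallel with the ERE-luciferase agonist screen, in the same wells. The cells were VM7Luc4E2, which endogenously express ER-alpha, and treatment was with compounds plus 10.0nM ICI-182,780 for 22hr.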

[7] = target: Progesterone receptor (Homo sapiens) (UniProt P06401); assay: qHTS assay to identify small molecule agonists of the progesterone receptor (PR) signaling pathway (AID 1346784; calls by dose curve; note: nearly all actives have a fitted effect of over 30% in size)
In short: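 Beta-lactamase reporter read-out: after 16 hr compound treatment at 37C and a further 2 hr at room temperature with LiveBLAzer B/G FRET substrate, fluorescence was measured in PR-UAS-bla HEK 293T cells grown in 2% charcoal-stripped serum.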

[8] = target: Progesterone receptor (Homo sapiens) (UniProt P06401); assay: qHTS assay to identify small molecule antagonists of the progesterone receptor (PR) signaling pathway (AID 1346795; active = well fitted inhibition curve with a large enough effect in the signal ratio in the repeat runs, not every such curve was filed as active; the % refers to the signal ratio)
In short: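 Read-out is fluorescence from the LiveBLAzer B/G FRET substrate, cleaved by a UAS-controlled beta-lactamase in PR-UAS-bla HEK293T cells after 16 hr exposure to compound plus 1 nM promegestone (final), followed by 2 hr at room temperature.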

[9] = qHTS assay to identify small molecule antagonists of the progesterone receptor (PR) signaling pathway - cell viability counter screen (AID 1346798);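 note: HEK293T PR-UAS-bla cells stimulated with the agonist R5020; series mostly up to about 92 µM; nearly all actives have a fitted effect of over 50% in size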
In short: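 HEK293T PR-UAS-bla, 2% charcoal-stripped FBS; 4 hr pre-plate; cpd + R5020, 16 h 37C; LiveBLAzer read first; then CellTiter-Glo 30 min RT, luminescence.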

[10] = qHTS assay to identify small molecule agonists of the progesterone receptor (PR) signaling pathway - cell viability counter screen (AID 1346799; calls by dose curve; note: nearly all actives have a fitted effect of over 45% in size)
In short: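 Luminescence from CellTiter-Glo, added after the beta-lactamase FRET read in the same wells, gave cytotoxicity in PR-UAS-bla HEK293T cells treated with compounds for 16 hr at 37C.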

[11] = qHTS assay to identify small molecule antagonists of the TGF-beta/Smad signaling pathway - cell viability counter screen (AID 1346824); note: nearly all actives have a fitted effect of over 50% in size
In short: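 SBE-bla HEK 293T cells were plated overnight at 37 C, then given compounds in DMSO plus TGF-beta1 (added as 0.25 ng/mL solution) for 5 hr. After the bla read, CellTiter-Glo was added to the same wells and luminescence read after 30 min at room temperature.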

[12] = qHTS assay to identify small molecule agonists of the TGF-beta/Smad signaling pathway - cell viability counter screen (AID 1346829); note: top concentration of the series differs between compounds; nearly all actives have a fitted effect of over 45% in size
In short: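 HEK 293T SBE-bla line, 5 hr compound exposure at 37 C, multiplexed CellTiter-Glo viability read by luminescence.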

[13] = qHTS assay to identify small molecule agonists of the TGF-beta/Smad signaling pathway (AID 1346859; active = well fitted activation curve with a large enough effect in the signal ratio in the repeat runs, not every such curve was filed as active; the % refers to the signal ratio; note: series mostly up to about 77 µM)
In short: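 SBE-bla HEK 293T, 4,000 cells/well, plated o/n; cpd in DMSO, 5 hr, 37 C/5% CO2; B/G FRET substrate 2 hr RT; ex 405, em 460/530 nm.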

[14] = Human pregnane X receptor (PXR) small molecule agonists, qHTS cell viability counter screen (AID 1346977); note: nearly all actives have a fitted effect of over 50% in size
In short: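 PXR-Luc HepG2, 2,000 cells/well, 5% charcoal-stripped FBS; 5hr settle; cpd 24hr, 37C/5% CO2; CellTiter-Fluor at 23hr, read 1hr later (fluorescence).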

[15] = Caspase-3/7 induction in HepG2 cells by small molecules, qHTS assay (AID 1346978); note: nearly all actives have a fitted effect of over 15% in size
In short: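 Wild-type HepG2 cells (2,000/well) were settled 5 h at 37 C, 5% CO2, then exposed to compounds in DMSO for 17 h. Caspase-3/7 activity was read by luminescence 30 min after adding Caspase-Glo 3/7 reagent at room temperature.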

[16] = Caspase-3/7 induction in CHO-K1 cells by small molecules, qHTS cell viability counter screen (AID 1346979); note: nearly all actives have a fitted effect of over 35% in size
In short: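 Cells (CHO-K1, wild type) are plated at 1,500 per well and incubated 5hr. Test compounds in DMSO are then pinned in, followed by 16hr at 37C and 5% CO2. Viability is read by CellTiter-Fluor fluorescence after 1hr.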

[17] = Caspase-3/7 induction in CHO-K1 cells by small molecules, qHTS assay (AID 1346980); note: nearly all actives have a fitted effect of over 15% in size
In short: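 Wild-type cells were seeded at 1,500 per well and settled 5 hr at 37 C, 5% CO2, then exposed to DMSO-dissolved compounds for 17 hr. Caspase-Glo 3/7 reagent was added, and luminescence was read after 30min at room temperature.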

[18] = Caspase-3/7 induction in HepG2 cells by small molecules, qHTS cell viability counter screen (AID 1346981); note: series mostly up to about 92 µM; nearly all actives have a fitted effect of over 30% in size
In short: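 Cell viability is measured as a cytotoxicity counter screen alongside the Caspase-Glo 3/7 readout in identical wells. Wild-type HepG2 cells are treated with test compounds for 16 hr at 37 C before CellTiter-Fluor addition and a 1-hr incubation.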

[19] = target: Thyrotropin-releasing hormone receptor (Homo sapiens) (UniProt P34981); assay: qHTS assay to identify small molecule antagonists of the thyrotropin-releasing hormone receptor (TRHR) signaling pathway (AID 1346877; active = well fitted inhibition curve with a large enough effect in the repeat runs, not every such curve was filed as active; note: series mostly up to about 51 µM)
In short: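 Antagonism is measured as suppression of the calcium response to 1 nM TRH in TRHR-HEK293 cells that have been dye-loaded for 2 h at 37 °C after overnight plating. Each compound is tested at 15 concentrations in triplicate.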

[20] = target: Thyrotropin-releasing hormone receptor (Homo sapiens) (UniProt P34981); assay: qHTS assay to identify small molecule agonists of the thyrotropin-releasing hormone receptor (TRHR) signaling pathway (AID 1346891; calls by dose curve; note: series mostly up to about 58 µM)
In short: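 Intracellular calcium rise, read as fluorescence every second for 3 min, served as the agonist signal in dye-loaded HEK293 cells expressing TRHR; each compound ran at 15 concentrations in triplicate.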
% is set by controls: 0 for no effect and ±100 for the full control effect.

Sequence of Progesterone receptor (Homo sapiens) (P06401 whole entry, looked up): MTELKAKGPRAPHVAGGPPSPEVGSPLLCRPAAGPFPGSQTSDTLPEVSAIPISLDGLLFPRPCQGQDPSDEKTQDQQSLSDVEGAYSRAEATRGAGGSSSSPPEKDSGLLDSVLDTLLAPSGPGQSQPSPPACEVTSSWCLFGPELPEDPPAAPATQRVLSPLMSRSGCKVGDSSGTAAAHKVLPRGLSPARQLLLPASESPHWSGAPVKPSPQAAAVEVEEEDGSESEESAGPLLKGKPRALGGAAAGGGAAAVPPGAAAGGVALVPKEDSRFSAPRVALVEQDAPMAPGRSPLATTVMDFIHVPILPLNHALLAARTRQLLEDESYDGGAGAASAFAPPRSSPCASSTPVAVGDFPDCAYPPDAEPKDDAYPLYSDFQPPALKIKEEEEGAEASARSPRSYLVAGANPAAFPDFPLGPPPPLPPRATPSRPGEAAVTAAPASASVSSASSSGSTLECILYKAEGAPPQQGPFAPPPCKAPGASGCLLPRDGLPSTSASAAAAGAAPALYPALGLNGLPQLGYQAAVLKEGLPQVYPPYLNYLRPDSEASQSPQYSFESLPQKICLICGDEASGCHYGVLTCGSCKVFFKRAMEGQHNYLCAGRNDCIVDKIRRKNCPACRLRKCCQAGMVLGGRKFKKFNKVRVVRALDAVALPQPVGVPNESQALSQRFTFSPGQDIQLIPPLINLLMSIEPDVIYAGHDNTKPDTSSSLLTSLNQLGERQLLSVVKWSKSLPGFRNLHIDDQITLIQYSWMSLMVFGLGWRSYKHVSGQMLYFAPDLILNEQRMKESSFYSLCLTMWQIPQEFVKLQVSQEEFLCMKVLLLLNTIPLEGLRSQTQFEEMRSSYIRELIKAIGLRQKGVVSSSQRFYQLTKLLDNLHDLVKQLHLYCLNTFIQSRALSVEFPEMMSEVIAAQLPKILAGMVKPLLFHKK
Sequence of Estrogen receptor (Homo sapiens) (P03372 whole entry, looked up): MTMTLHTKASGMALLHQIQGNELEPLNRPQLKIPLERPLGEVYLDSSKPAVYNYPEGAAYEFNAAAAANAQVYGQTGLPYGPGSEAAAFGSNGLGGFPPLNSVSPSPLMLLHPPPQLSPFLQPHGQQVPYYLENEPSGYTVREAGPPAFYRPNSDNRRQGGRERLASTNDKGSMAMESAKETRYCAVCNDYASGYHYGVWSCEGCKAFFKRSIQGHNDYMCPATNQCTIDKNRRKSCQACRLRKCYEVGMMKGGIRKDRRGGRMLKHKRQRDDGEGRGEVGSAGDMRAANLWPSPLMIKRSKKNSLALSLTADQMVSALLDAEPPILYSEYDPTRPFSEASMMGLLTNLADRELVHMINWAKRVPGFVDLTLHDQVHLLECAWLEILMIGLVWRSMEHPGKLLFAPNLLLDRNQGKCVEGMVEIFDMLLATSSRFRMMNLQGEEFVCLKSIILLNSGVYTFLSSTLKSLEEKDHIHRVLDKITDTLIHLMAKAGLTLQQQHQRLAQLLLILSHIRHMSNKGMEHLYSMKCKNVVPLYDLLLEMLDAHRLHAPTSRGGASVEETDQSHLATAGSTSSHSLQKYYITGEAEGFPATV
Sequence of Thyrotropin receptor (Homo sapiens) (P16473 whole entry, looked up): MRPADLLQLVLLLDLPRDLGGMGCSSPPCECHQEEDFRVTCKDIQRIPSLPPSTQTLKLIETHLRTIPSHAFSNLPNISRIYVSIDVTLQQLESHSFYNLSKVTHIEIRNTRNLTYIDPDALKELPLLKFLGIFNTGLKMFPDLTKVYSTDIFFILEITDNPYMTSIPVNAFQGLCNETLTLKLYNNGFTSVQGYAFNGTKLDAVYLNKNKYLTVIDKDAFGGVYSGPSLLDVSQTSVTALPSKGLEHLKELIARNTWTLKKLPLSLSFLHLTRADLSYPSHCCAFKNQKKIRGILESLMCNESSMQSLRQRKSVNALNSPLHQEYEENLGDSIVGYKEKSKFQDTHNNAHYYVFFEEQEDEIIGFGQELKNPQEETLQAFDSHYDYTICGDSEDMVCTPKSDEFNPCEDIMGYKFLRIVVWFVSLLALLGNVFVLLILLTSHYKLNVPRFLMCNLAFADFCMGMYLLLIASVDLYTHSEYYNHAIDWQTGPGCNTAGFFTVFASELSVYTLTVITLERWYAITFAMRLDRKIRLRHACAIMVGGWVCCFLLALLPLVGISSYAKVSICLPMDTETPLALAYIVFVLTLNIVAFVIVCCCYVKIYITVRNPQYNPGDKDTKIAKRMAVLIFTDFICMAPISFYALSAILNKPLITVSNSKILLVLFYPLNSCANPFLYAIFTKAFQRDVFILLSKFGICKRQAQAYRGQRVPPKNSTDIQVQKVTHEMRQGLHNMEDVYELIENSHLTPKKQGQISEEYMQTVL
Sequence of Thyrotropin-releasing hormone receptor (Homo sapiens) (P34981 whole entry, looked up): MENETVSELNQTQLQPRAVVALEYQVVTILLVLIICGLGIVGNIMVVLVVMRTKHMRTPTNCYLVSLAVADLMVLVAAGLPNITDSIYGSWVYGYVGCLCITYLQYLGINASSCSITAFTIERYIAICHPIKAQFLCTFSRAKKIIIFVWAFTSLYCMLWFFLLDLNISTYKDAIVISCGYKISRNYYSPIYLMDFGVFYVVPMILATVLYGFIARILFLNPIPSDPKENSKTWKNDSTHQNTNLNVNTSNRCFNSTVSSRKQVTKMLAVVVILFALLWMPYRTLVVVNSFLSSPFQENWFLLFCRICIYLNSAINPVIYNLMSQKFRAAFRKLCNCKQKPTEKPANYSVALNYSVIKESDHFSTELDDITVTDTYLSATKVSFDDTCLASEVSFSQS
Sequence of Androgen receptor (Homo sapiens) (P10275 whole entry, looked up): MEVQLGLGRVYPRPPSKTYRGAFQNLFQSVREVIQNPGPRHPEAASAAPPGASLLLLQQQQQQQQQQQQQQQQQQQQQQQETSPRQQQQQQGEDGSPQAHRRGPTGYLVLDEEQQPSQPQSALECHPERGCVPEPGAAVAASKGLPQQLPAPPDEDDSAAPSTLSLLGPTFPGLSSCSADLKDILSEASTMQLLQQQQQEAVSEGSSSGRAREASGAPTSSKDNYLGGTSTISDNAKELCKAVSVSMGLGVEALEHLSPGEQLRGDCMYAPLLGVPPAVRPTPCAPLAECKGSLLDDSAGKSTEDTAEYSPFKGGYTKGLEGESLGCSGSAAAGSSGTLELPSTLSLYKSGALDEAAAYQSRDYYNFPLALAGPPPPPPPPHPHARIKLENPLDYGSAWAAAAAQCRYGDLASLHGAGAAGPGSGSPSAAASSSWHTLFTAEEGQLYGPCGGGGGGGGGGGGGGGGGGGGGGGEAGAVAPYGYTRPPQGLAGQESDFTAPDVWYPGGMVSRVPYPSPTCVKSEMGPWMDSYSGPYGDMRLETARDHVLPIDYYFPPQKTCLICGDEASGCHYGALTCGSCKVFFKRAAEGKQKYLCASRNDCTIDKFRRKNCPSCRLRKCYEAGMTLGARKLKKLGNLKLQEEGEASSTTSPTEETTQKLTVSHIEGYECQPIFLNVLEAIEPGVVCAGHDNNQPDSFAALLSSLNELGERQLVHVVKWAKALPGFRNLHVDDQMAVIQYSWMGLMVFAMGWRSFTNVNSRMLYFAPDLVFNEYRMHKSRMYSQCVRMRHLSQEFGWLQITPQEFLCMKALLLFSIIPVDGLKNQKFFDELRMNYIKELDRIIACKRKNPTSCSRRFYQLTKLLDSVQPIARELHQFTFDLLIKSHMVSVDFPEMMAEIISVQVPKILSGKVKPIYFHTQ

COCC(=O)Nc1c(I)c(C(=O)NCC(O)CO)c(I)c(C(=O)N(C)CC(O)CO)c1I (stereo not given)
inactive: outcome [1] | outcome [2] | outcome [3] | outcome [4] | outcome [5] | Potency [6] | Potency [7] | Potency [8] | Potency [9] | Potency [10] | outcome [11] | outcome [12] | outcome [13] | Potency [14] | outcome [15] | Potency [16] | outcome [17] | Potency [18]

CCCCC(CC)CNC(=O)CC(C)OC(=O)CCC(=O)O (stereo not given)
inactive: outcome [1] | outcome [2] | outcome [3] | outcome [4] | outcome [5] | Potency [6] | Potency [8] | Potency [9] | Potency [10] | outcome [11] | outcome [12] | outcome [13] | outcome [19] | outcome [20] | Potency [14] | outcome [15] | Potency [16] | outcome [17] | Potency [18]

O=S(=O)(O)SSS(=O)(=O)O
inactive: outcome [1] | outcome [4] | outcome [5] | Potency [6] | Potency [7] | Potency [8] | Potency [9] | Potency [10] | outcome [11] | outcome [12] | outcome [13] | outcome [19] | outcome [20] | Potency [14] | outcome [15] | Potency [16] | outcome [17] | Potency [18]

CC(C)C(=O)Nc1cccc(C(F)(F)F)c1
inactive: outcome [1] | outcome [2] | outcome [3] | Potency [6] | Potency [7] | Potency [8] | outcome [11] | outcome [12] | outcome [13] | outcome [19] | outcome [20] | Potency [14] | outcome [15] | outcome [17] | Potency [18]

O=C(O)c1ccccc1C(=O)Nc1ccc(S(=O)(=O)Nc2nccs2)cc1
inactive: outcome [1] | outcome [2] | Potency [6] | Potency [7] | Potency [8] | Potency [9] | Potency [10] | outcome [11] | outcome [12] | outcome [13] | outcome [19] | outcome [20] | Potency [14] | outcome [15] | Potency [16] | outcome [17] | Potency [18]

O=C1OC(=O)c2cc(Oc3ccc4c(c3)C(=O)OC4=O)ccc21
inactive: outcome [1] | outcome [2] | outcome [3] | outcome [4] | outcome [5] | Potency [6] | Potency [7] | Potency [8] | Potency [9] | Potency [10] | outcome [11] | outcome [12] | outcome [13] | outcome [19] | outcome [20] | Potency [14] | outcome [15] | outcome [17] | Potency [18]

CCC(C)(C)C1CCC(=O)CC1
inactive: outcome [1] | outcome [2] | outcome [3] | outcome [4] | outcome [5] | Potency [6] | Potency [8] | Potency [9] | Potency [10] | outcome [11] | outcome [12] | outcome [13] | Potency [14] | outcome [15] | Potency [16] | outcome [17] | Potency [18]

C=CCCCCCCCCCCC
inactive: activation [1] 2.68% [at 8.39 µM] | activity change, negative = cytotoxicity [2] 4.44% [at 8.39 µM] | activation [3] 0.334% [at 8.39 µM] | cAMP activity change [4] 1.9% [at 8.39 µM] | activity change, negative = inhibition [5] 3.13% [at 8.39 µM] | activity change, negative = cytotoxicity [6] -2.37% [at 8.39 µM] | activity change, negative = inhibition [8] 5.07% [at 8.39 µM] | activity change, negative = cytotoxicity [10] -1.19% [at 8.39 µM] | viability change, negative = cytotoxic [11] 12.5% [at 6.97 µM] | activity change, negative = cytotoxicity [12] -3.69% [at 6.97 µM] | activation [13] -3.71% [at 6.97 µM] | activity, negative = inhibition [19] 4.06% [at 4.65 µM] | activation [20] -0.423% [at 5.23 µM] | activity change, negative = cytotoxicity [14] -1.17% [at 8.39 µM] | caspase activation [15] -1.35% [at 8.39 µM] | activity change, negative = cytotoxicity [16] -0.387% [at 8.39 µM] | caspase-3/7 activation [17] 0.611% [at 8.39 µM]
